Epigenetic reg – derepresses silenced GFP reporter in murine cells; murine LDR cells, GFP reporter derepression, 30 h; Potency, µM (titrated, usually from 53.9 µM), inactives show at the highest dose GFP activation, hits mostly activators; hit rate 0.2% among 280,000; AID 1865; further: % of control where 0% means no effect; nearly all actives have a fitted effect of over 60% in size
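Derepression of a silenced CMV-GFP reporter in murine LDR cells is scored by enumerating GFP-positive cells with a laser-scanning microplate cytometer after 30 hours of treatment at 37 C.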
Vif-A3F inh – inhibitors of Vif-A3F interaction; Potency, µM (top dose mostly 46.1 µM), for inactives: top-dose activity, negative = active; hit rate 0.2% among 390,000; HeLa A3F-eYFP + Vif (tagged APOBEC3F with the HIV-1 protein that degrades it), YFP fluorescence increase; AID 602313; further: % of control where 0% means no effect; nearly all actives have a fitted effect of over 65% in size
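HeLa cells stably expressing Vif plus C-terminally eYFP-tagged A3F were seeded, incubated overnight at 37 deg C, dosed with compound, incubated overnight again at 37 deg C. Yellow fluorescence (Ex 488/Em 500-530) reported blocked Vif-mediated A3F-eYFP degradation.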
PINK1 modulator – PINK1 expression modulation | AID 624263 | PINK1 immunofluorescence, high-content cytometry, 24 h | hit rate 0.2% among 410,000 | Potency, µM (highest dose often 76.6 µM), without a hit: top-dose activation (PINK1 increase), hits mostly activators; active means well fitted activation curve with a large enough effect; inconclusive means small, poorly fitted or top-dose-only effect; cell line not stated here; further: % of control where 0% means no effect; nearly all actives have a fitted effect of over 65% in size
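Stable cell line, 250 cells/well, 12 h attachment; compounds pinned at 5 concentrations, 24 h; CCCP control. Fixed with nuclear dye, primary antibodies 12 h at 10 degrees C, secondary plus cell stain; laser-scanning cytometer read.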
Vif-APOBEC3G blk – blocks the Vif interaction with human APOBEC3G; Q9HC16; HeLa A3G-eYFP + Vif (tagged APOBEC3G with the HIV-1 protein that degrades it), YFP fluorescence, overnight; Potency, µM (titrated, usually from 46.1 µM), without a hit: at the top dose activity, negative = active, actives largely listed as inhibitors; hit rate 0.076% among 410,000; AID 602310; further: on the % scale 0 is the no-effect control and ±100 the full control effect; nearly all actives have a fitted effect of over 60% in size
Target sequence (Q9HC16 whole entry, looked up): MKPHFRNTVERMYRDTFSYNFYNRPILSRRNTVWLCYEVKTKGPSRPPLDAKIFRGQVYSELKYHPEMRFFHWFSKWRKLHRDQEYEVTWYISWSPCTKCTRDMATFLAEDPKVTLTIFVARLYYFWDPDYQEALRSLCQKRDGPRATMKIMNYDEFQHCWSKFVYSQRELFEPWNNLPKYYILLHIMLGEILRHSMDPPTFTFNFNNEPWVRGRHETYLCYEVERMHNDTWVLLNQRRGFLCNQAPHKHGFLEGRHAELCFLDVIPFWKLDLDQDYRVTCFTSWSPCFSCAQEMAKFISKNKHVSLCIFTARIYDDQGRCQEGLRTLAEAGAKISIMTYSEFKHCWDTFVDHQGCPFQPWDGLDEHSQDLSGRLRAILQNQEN
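HeLa cells stably expressing Vif and C-terminally eYFP-tagged A3G, seeded overnight at 37 deg C, then exposed to compound by pintool overnight at 37 deg C. Rise in yellow fluorescence (Ex 488/Em 500-530, Acumen) marks blocked Vif-driven A3G degradation.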
The depositor's hits bear a star; ? = inconclusive; nt = no result given; [ ] = dose if it differs, or a comment. Only some compounds are listed: those with a hit (about 0.51% of all), similar ones and a draw of the others. Unless noted, the call rests on the fitted dose curve; in most records, active means well fitted curve in the direction sought with a large enough effect; inconclusive means small, poorly fitted or top-dose-only effect, or another doubt; inactive means no such curve, though single readings can be large; an effect the other way counts as inactive or inconclusive. Potency means the concentration at half of the fitted maximal effect.

SMILES | Epigenetic reg | Vif-A3F inh | PINK1 modulator | Vif-APOBEC3G blk
COc1ccccc1C1CN(CC(=O)NCC2OCCc3ccccc32)Cc2ccccc2O1 (stereo unspecified) | nt | nt | 0% | nt
O=C(N/N=C/c1ccc(N2CCCCC2)o1)c1ccccc1 | 0% | -1% | -1% | -1%
CCOC(=O)/C(=C/C=C1\Sc2cc(OCC)c(OCC)cc2N1CC)C(C)=O | 22µM* | 6% | ? | 9%
CCN(CC)c1ccc(/C=C2/SC(=O)N(C(C)C)C2=O)o1 | 11µM* | ? | 10% | ?
O=C(Nc1c2c(nn1-c1ccc(Cl)cc1)CS(=O)(=O)C2)c1ccc2c(c1)OCO2 | 2% | -7% | 8%[38.3 µM] | -1%
Cc1c(C(=O)NCCN2CCC(c3ccccc3)CC2)cnn1-c1nccc(-c2cccs2)n1 | nt | nt | 1% | nt
COc1ccc(O)c(CN2CCC3(CCC(CNC(=O)C4CCCO4)O3)CC2)c1 (stereo unspecified) | nt | nt | -1% | nt
CC(C)CCNC(=O)c1ccc2c(c1)NC(=O)C(CS(=O)(=O)Cc1cccc(Br)c1)N2 (stereo unspecified) | ? | 11µM* | 1% | ?
CSc1ncccc1C(=O)NCC1Cc2cc(-c3cnccn3)cc(Cl)c2O1 (stereo unspecified) | nt | nt | 0% | nt
CNC(=S)N/N=C(\C)c1ccc(N2CCOCC2)cc1 | ? | ? | 0% | -1%
Cc1cccc(C(=O)NC(=S)N2CCc3ccccc3C2)c1 | -1% | 8.9µM* | 3% | 1%
COc1cc(N2CCCC2)c(OC)cc1/C=C(/C#N)c1cccc(F)c1 | 3.2µM* | ? | 17% | 5µM*
CC(C)(C)n1ncc2c(=O)n(Cc3ccccc3C(F)(F)F)cnc21 | nt | nt | nt | 2%
COc1ccc2[nH]c(C(=O)N/N=C/c3ccccc3OC)cc2c1 | nt | -16% | 5% | ?
Nc1c(C(=O)O)sc2nc(-c3ccc(F)cc3)cc(-c3ccccc3)c12 | ? | 11µM* | 2% | -18%
Cc1nc(NC(=O)c2ccccc2)sc1Cc1ccc2c(c1)OCO2 | 5% | -6% | 2% | ?
Cc1cc(Br)ccc1SCC(=O)OC/C(O)=C(\C#N)c1nc2ccccc2[nH]1 | 15% | 25µM* | 13% | -6%
O=C1C2=C(Nc3ccccc3SC2c2ccc(Cl)c(Cl)c2)c2ccccc21 (stereo unspecified) | -1% | 3% | ? | 3%
Nc1ccc(/C=C/c2nccc3ccccc23)cc1 | nt | nt | 1% | ?
COc1cc(-c2ccc(Cl)cn2)cc2c1OCCN(S(=O)(=O)C[C@]13CC[C@H](CC1=O)C3(C)C)C2 | nt | nt | -1% | nt
N#Cc1ccsc1NC(=O)c1cccc([N+](=O)[O-])c1 | 1% | -3% | 7% | 4%
Cc1ccc(C(C)CCN2CCOc3ccc(CN4CCOCC4)cc3C2)o1 (stereo unspecified) | nt | nt | 1% | nt
CCCN1C(=O)S/C(=C/c2ccc(N3CCOCC3)o2)C1=O | 10µM* | ? | 40µM* | ?
CC(=O)c1ccc2c(c1)N(C)c1ccccc1S2 | 2% | 9% | 2% | -22%
OCC1CCCN(c2nc3cc4c(cc3cc2CNCc2cccc(C(F)(F)F)c2)OCO4)C1 (stereo unspecified) | nt | nt | 0% | nt
SMILES | Epigenetic reg | Vif-A3F inh | PINK1 modulator | Vif-APOBEC3G blk
O=C(Nc1c(Cl)cc([N+](=O)[O-])cc1Cl)c1cc(Cl)cc(Cl)c1O | nt | nt | 14µM* | -22%
O=C(c1ccco1)[C@@H]1[C@@H]2C(=O)N(c3ccccc3)C(=O)[C@@H]2C2c3ccccc3C=CN21 (stereo partly specified) | 1% | -5% | 2%[38.3 µM] | 2%
COc1cccc(-c2ccc3c(N)c(C(=O)c4ccc(Br)cc4)sc3n2)c1 | ? | 7.9µM* | 5% | ?
O=C(Nc1cccc(OCc2cc(=O)n3c4c(sc3n2)CCCC4)c1)c1ccc(F)cc1 | 25µM* | -20% | 17% | -2%
Cc1cccc2cc3c(N)c(C(=O)N4CCOCC4)sc3nc12 | 1% | 22µM* | 1% | ?
CCCCn1c(N)c(N(Cc2ccccc2OC)C(=O)COc2ccccc2OC)c(=O)[nH]c1=O | nt | ? | 3% | 3%
Cc1coc(NC(=O)CSc2nc(-c3ccncc3)cc(C(F)(F)F)c2C#N)n1 | 13µM* | 11µM* | ? | ?
Cc1ccc(NC(=O)CSc2nc(-c3ccc(F)cc3)cc(C(F)(F)F)c2C#N)cc1 | ? | 3% | 1% | -1%

High-throughput results from PubChem BioAssay.
